{"source": "PubChem BioAssay AID463173", "about": "(ICCB-Longwood Screening Facility, Harvard Medical School, 2010)", "note": "Out of some 52,000 compounds screened, about 4,300 (8.3%) were called active. The entries come from a sample that favours actives as a whole. Values without a mark were called inactive. Cut-off read from the data, not from the text of the source: active = survival mostly below about 52% (no sharp cut-off); inactive = mostly above about 56%.", "data": [{"test_system": "DeltatarO mutant", "assay": "growth inhibition of S. aureus wild type versus tarO mutant, primary screen, teichoic acid synthesis inhibitors, RN4220, OD600 (AID 463173)", "settings": "OD600, 18 h, active compounds read low, screened at 18.75 µg/mL (by protocol)", "values": [{"smiles": "Cc1ccc(NC(=O)C2CCCN(S(=O)(=O)c3cccc4cccnc34)C2)c(C)c1", "note": "(configuration not stated)", "survival": "78%"}, {"smiles": "CCn1cc(C(=O)N2CCN(c3cc(Cl)ccc3C)CC2)c2cc(OC)c(OC)cc2c1=O", "survival": "64%"}, {"smiles": "CCCCn1c(NCc2cc(Br)ccc2O)nc2ccccc21", "survival": "42% (active)"}, {"smiles": "Nc1ccc2nc(CN3CCOCC3)[nH]c2c1", "survival": "88%"}, {"smiles": "CCC(=O)Nc1ccc2nc(C3CC3)n(Cc3ccc(Cl)cc3)c(=O)c2c1", "survival": "111%"}, {"smiles": "COC(=O)c1c(NC(=O)CCCOc2cccc(C)c2)sc2c1CCC(C)C2", "note": "(configuration not stated)", "survival": "10% (active)"}, {"smiles": "O=C(CCOc1ccccc1)N(Cc1cccnc1)c1nc2c(Cl)cccc2s1", "survival": "80%"}, {"smiles": "O=C(c1cccn1-c1nnc(N2CCCC2)s1)N1CCN(c2ccc(F)cc2)CC1", "survival": "118%"}, {"smiles": "CCc1ccc(OCC(=O)Nc2ccc(S(=O)(=O)Nc3onc(C)c3C)cc2)cc1", "survival": "73%"}, {"smiles": "O=C(NCCCN1CCN(c2ccccc2F)CC1)c1cc2c(Cl)nc3ccccc3c2s1", "survival": "51% (active)"}, {"smiles": "CCCCCCSc1nc(N)c2c3c(sc2n1)CCCC3C", "note": "(configuration not stated)", "survival": "-7% (active)"}, {"smiles": "CCC(=O)N1CCc2cc(Br)cc(S(=O)(=O)CCC(=O)NCc3ccc(Cl)cc3)c21", "survival": "78%"}, {"smiles": "O=C(Nc1ccc(S(=O)(=O)N2CCCCC2)cc1)C1CCCCC1", "survival": "97%"}, {"smiles": "CCCCNc1nc2c(c(=O)n(Cc3ccc(Cl)cc3)c(=O)n2C)n1C", "survival": "56%"}, {"smiles": "CCCN(CCC)CCNC(=O)c1sc2nc3n(c(=O)c2c1C)CCCCC3", "survival": "62% (active)"}, {"smiles": "Cc1ccc(-n2nc(C)c3c(C)cc(=O)n(CC(=O)Nc4cc(Cl)ccc4C)c32)cc1", "survival": "125%"}, {"smiles": "Cc1ccc(NC(=O)CSc2nc(-c3ccco3)cc(C(F)(F)F)n2)cc1C", "survival": "33% (active)"}, {"smiles": "CCc1ccc(C(=O)CC2(O)C(=O)N(CCc3ccccc3)c3ccc(Br)cc32)cc1", "note": "(configuration not stated)", "survival": "52%"}, {"smiles": "CCOC(=O)c1c(C)[nH]c(C)c1S(=O)(=O)N(C)CC(=O)Nc1ccc(C)cc1C", "survival": "95%"}, {"smiles": "Cc1nn(-c2ccc(N3CCCCC3)nn2)c(C)c1CCC(=O)NCc1ccc(Cl)cc1", "survival": "79%"}, {"smiles": "Cc1ccc(N2C(=O)c3n[nH]c(C)c3C2c2ccc(C(C)C)cc2)cc1", "note": "(configuration not stated)", "survival": "39% (active)"}, {"smiles": "Cc1ccc(CNC(=O)CSc2ccc(-c3sc(-c4ccccc4)nc3C)nn2)cc1", "survival": "93%"}, {"smiles": "COc1cccc(-c2nc3c(C#N)c[nH]n3c2NC2CCCC2)c1OC", "survival": "64% (active)"}, {"smiles": "COC(=O)c1ccccc1NC(=O)Cn1c(=O)n(CCC(=O)NCc2ccccc2OC)c(=O)c2ccccc21", "survival": "82%"}, {"smiles": "COc1cc2c(cc1OC)C1=C(C#N)CN(C3CCCCC3)CN1CC2", "survival": "83%"}, {"smiles": "CC(NC(=O)c1cc2ccccn2n1)c1ccccc1", "note": "(configuration not stated)", "survival": "75%"}, {"smiles": "COc1ccc(-n2c3c(cc(-c4nc(-c5ccc(Cl)cc5)cs4)c2=O)C(=O)CC(C)(C)C3)cc1Cl", "survival": "79%"}, {"smiles": "CSc1ccc(NC(=O)N2C3CCC2CC(O)(c2cccnc2)C3)cc1", "note": "(configuration not stated)", "survival": "79%"}, {"smiles": "Cc1cc(C)c2oc(C(=O)Nc3ccc(S(=O)(=O)N4CCCCCC4)cc3)cc(=O)c2c1", "survival": "62%"}, {"smiles": "Cc1ccccc1NC(=O)Cn1cc(S(=O)(=O)N2CCCC2)c(S(=O)(=O)N2CCCC2)c1", "survival": "90%"}, {"smiles": "COc1ccccc1-c1nnc(SCC(=O)c2ccc(F)cc2)n1-c1ccccc1", "survival": "6% (active)"}, {"smiles": "O=C(CSc1ncc2c(n1)-c1cc(Cl)ccc1N(Cc1ccccc1)S2(=O)=O)NCCc1ccccc1", "survival": "89%"}, {"smiles": "COc1cc(NC(=O)CCc2c(C)nc3nc(-c4cc(OC)cc(OC)c4)nn3c2C)cc(OC)c1", "survival": "83%"}, {"smiles": "COc1ccc(C)cc1NC(=O)c1cc(S(=O)(=O)N2CCC(C)CC2)ccc1F", "survival": "98%"}, {"smiles": "CCC(C)OC(=O)/C(C#N)=C\\c1ccc(-c2cccc(C(F)(F)F)c2)o1", "note": "(configuration not stated)", "survival": "64%"}, {"smiles": "O=C(Nc1ccc(F)cc1)c1csc2c1CCCCC2", "survival": "63%"}, {"smiles": "COC(=O)c1ccc(Cl)cc1NC(=O)N(Cc1ccc(C)o1)C1CCN(C(C)=O)CC1", "survival": "95%"}, {"smiles": "CN1CCN(S(=O)(=O)c2ccc(Br)c3ccccc23)CC1", "survival": "99%"}, {"smiles": "CCN(CC)c1cc(C)c2cc(NC(=O)c3ccc(F)cc3Cl)ccc2n1", "survival": "39% (active)"}, {"smiles": "CCC(CC)C(=O)Nc1cc(-c2ccccc2F)nn1-c1ccccc1", "survival": "76%"}, {"smiles": "O=C(NCCc1ccccc1)C(=O)NCC(c1ccco1)S(=O)(=O)c1cccs1", "note": "(configuration not stated)", "survival": "94%"}, {"smiles": "Cc1c(C(=O)N(C)C)sc2c1c(=O)n(-c1ccc(Cl)c(Cl)c1)c(=O)n2CC(=O)Nc1ccc(Br)cc1F", "survival": "144%"}, {"smiles": "CCOc1ccccc1NC(=O)c1c(NC(=O)c2cccc(C)c2)sc2c1CCCC2", "survival": "76%"}, {"smiles": "CCCCNC(=O)c1ccc2c(=O)n(Cc3ccc(OC)cc3)c(=O)[nH]c2c1", "survival": "68%"}, {"smiles": "CCOc1ccccc1NC(=O)c1ccc2c(c1)CCN2S(C)(=O)=O", "survival": "75%"}, {"smiles": "Cc1cc(C)cc(NC(=O)CN(c2cc(C(F)(F)F)ccc2Cl)S(=O)(=O)c2ccccc2)c1", "survival": "79%"}, {"smiles": "CN(C)CCN(Cc1ccco1)C(=O)c1cc2c(s1)-c1ccccc1OC2", "survival": "69%"}, {"smiles": "Cc1cccc(Cc2c(C)nc3nc(SCc4cccc(F)c4)nn3c2C)c1", "survival": "78%"}, {"smiles": "O=C(Nc1cccc(Cl)c1Cl)c1ccc2c(c1)N(Cc1cccc(Cl)c1)C(=O)c1ccccc1S2(=O)=O", "survival": "108%"}, {"smiles": "COc1ccc(Cl)cc1NC(=O)c1cnc(SC)nc1-c1ccccc1", "survival": "49%"}, {"smiles": "COc1ccccc1-c1cc(C(=O)N2CCCCC2C)no1", "note": "(configuration not stated)", "survival": "11% (active)"}, {"smiles": "Clc1ccc(CNc2cc(-c3ccccc3)nc3nncn23)cc1", "survival": "50%"}, {"smiles": "CCCCOc1ccccc1Cn1c(=O)sc2ccccc21", "survival": "-2% (active)"}, {"smiles": "CC1CCC(NC(=O)C2(C)Cc3ccccc3C(=O)N2Cc2ccccc2Cl)CC1", "note": "(configuration not stated)", "survival": "48%"}, {"smiles": "CCCCNC(=O)CSc1nc2cc3c(cc2c(=O)n1CCCCCC(=O)NCc1ccc(OC)cc1)OCO3", "survival": "79%"}, {"smiles": "COC(=O)C1(C(C)C)NC(c2ccccc2OC)C2C(=O)N(C)C(=O)C21", "note": "(configuration not stated)", "survival": "84%"}, {"smiles": "CCN(CC)c1cc(C)c2cc(NC(=O)c3ccc(OC)c(OC)c3)ccc2n1", "survival": "35% (active)"}, {"smiles": "CCOc1ccc(CNC(=O)c2ccc(NC(=O)c3nsc4ccccc34)cc2)cc1", "survival": "79%"}, {"smiles": "O=C(NCCc1ccc(Cl)cc1)c1ccc2c(c1)N(Cc1cccc(Cl)c1)C(=O)c1ccccc1S2(=O)=O", "survival": "117%"}, {"smiles": "O=S(=O)(Nc1cccc(-c2ccc(N3CCCCC3)nn2)c1)c1cccc(F)c1", "survival": "91%"}, {"smiles": "COc1cccc(-c2cn3c(n2)sc2cc(C(=O)NCc4cccs4)ccc23)c1", "survival": "57%"}, {"smiles": "Cc1ccc(NC(=O)CCc2nc3cccnc3n2-c2ccccc2)cc1", "survival": "80%"}, {"smiles": "COc1ccc(OCc2ccc(-c3nc(C#N)c(N4CCN(c5cccc(Cl)c5)CC4)o3)o2)cc1", "survival": "75%"}, {"smiles": "CC(=O)Nc1nonc1-c1nnc(SCc2ccccc2C)n1C", "survival": "42% (active)"}, {"smiles": "COc1ccc(NC(=O)CCn2c(=O)c3cccn3c3cccnc32)c(OC)c1", "survival": "103%"}, {"smiles": "O=C(c1ccc2c(c1)N(Cc1ccc(Cl)cc1)C(=O)c1ccccc1S2(=O)=O)N1CCCCCC1", "survival": "64%"}, {"smiles": "Cc1nc2nc(SCC(=O)NCc3ccccc3)nn2c(C)c1Cc1ccccc1", "survival": "8% (active)"}, {"smiles": "COc1ccc(OC)c(CCNC(=O)c2cc3c(-c4ccccc4F)nn(C)c3s2)c1", "survival": "54%"}, {"smiles": "Cc1ccc2nc(CSc3nnc(NC(=O)c4ccc(C(C)(C)C)cc4)s3)cc(=O)n2c1", "survival": "81%"}, {"smiles": "Cc1ccc(Cn2cccc(NC(=O)c3ccncc3)c2=O)cc1", "survival": "101%"}, {"smiles": "Cc1ccccc1OCCCCn1c(C2CC(=O)N(c3ccccc3Cl)C2)nc2ccccc21", "note": "(configuration not stated)", "survival": "76%"}, {"smiles": "Cc1cc(C)c2oc(-c3cc(NC(=O)Cc4ccccc4)ccc3Cl)nc2c1", "survival": "31% (active)"}, {"smiles": "N#Cc1ccccc1CSc1nnc(-c2ccccc2)o1", "survival": "61%"}, {"smiles": "CCC(Cn1nnc2ccccc2c1=O)NC(=O)Nc1cc(Cl)ccc1OC", "note": "(configuration not stated)", "survival": "71%"}, {"smiles": "CCCOc1cccc(NC(=O)c2c(-c3ccccc3Cl)noc2C)c1", "survival": "37% (active)"}, {"smiles": "O=C(c1ccccc1Cl)N1CCC(c2nc3ccccc3s2)CC1", "survival": "57%"}, {"smiles": "Cc1cccn2c(=O)c3cc(C#N)c(=O)n(-c4nnc(SCc5ccccc5F)s4)c3nc12", "survival": "70%"}, {"smiles": "Cc1ccc(-c2nnc(Nc3ccc(O)cc3)c3ccccc23)cc1S(=O)(=O)N1CCCCC1", "survival": "104%"}, {"smiles": "CCCCCn1c(=O)[nH]c2cc(C(=O)N3CCN(c4cccc(OC)c4)CC3)ccc2c1=O", "survival": "55% (active)"}, {"smiles": "COc1ccc(N(C)S(=O)(=O)c2ccc3c(c2)n(C)c(=O)c(=O)n3C)cc1", "survival": "86%"}, {"smiles": "CC(=O)Nc1ccc(/C=C/c2nc(-c3ccccc3O)n(-c3ccccc3)n2)cc1", "survival": "84%"}, {"smiles": "CCCC(=O)Nc1nc2ccc(S(C)(=O)=O)cc2s1", "survival": "93%"}, {"smiles": "COc1ccc(S(=O)(=O)N(C)Cc2nc(-c3cccc(C)c3)no2)cc1", "survival": "51%"}, {"smiles": "CCOC(=O)c1c(-c2ccc(OC)cc2)oc2ccc(OCc3ccc(Br)cc3)cc12", "survival": "63%"}, {"smiles": "CC1CCc2c(sc3nnn(Cc4ccc(F)cc4)c(=O)c23)C1", "note": "(configuration not stated)", "survival": "-1% (active)"}, {"smiles": "COC(=O)c1ccc(Oc2nc3c(c(=O)n(C)c(=O)n3C)n2Cc2ccc(Cl)c(Cl)c2)cc1", "survival": "167%"}, {"smiles": "Fc1ccc(Nc2c(-c3ccccn3)nc3ccc(Cl)cn23)cc1", "survival": "65%"}]}]}
